Experimental data taken from the supplement of paper PMC13172266.

Tests used:
Assay in all cases: cell proliferation relative to vehicle (% of vehicle); higher = less growth inhibition
Details in all cases: 72 h
[1] = system: U2932 TK216-resistant clone 2
Summary of the method: (§1)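 A library of 348 targeted inhibitors was screened against the ABC-DLBCL cell line U2932, using parental cells and two clones made resistant to an ETS-targeting agent through repeated exposure over almost a year. The cells were cultured at 37°C and 5% CO2 in medium containing 10% FBS and treated at 500 nM or 50 nM for 72 h, after which MTT was added for 4 h, stopped with 25% SDS, and absorbance was read on a Cytation 3. Proliferation is given as the percentage of proliferating cells relative to the vehicle, DMSO.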

[2] = system: U2932 TK216-resistant clone 3
Summary of the method: as §1

U2932 parental = system: U2932 parental
Summary of the method: as §1

| Compound | cell proliferation ([1]; 50 nM) | cell proliferation ([1]; 500 nM) | cell proliferation ([2]; 50 nM) | cell proliferation ([2]; 500 nM) | cell proliferation (U2932 parental; 50 nM) | cell proliferation (U2932 parental; 500 nM) |
| --- | --- | --- | --- | --- | --- | --- |
| Nc1cccc2c1C(=O)N(C1CCC(=O)NC1=O)C2=O (configuration not stated) [Pomalidomide] | 95.8 | 94.7 | 91 | 84.7 | 93.2 | 84.3 |
| NC(=O)Nc1cc(-c2cccc(F)c2)sc1C(=O)N[C@H]1CCCNC1 | 89.8 | 13.6 | 91.8 | 18.9 | 83 | 11.5 |
| Nc1nc(F)nc2c1ncn2[C@@H]1O[C@H](CO)[C@@H](O)[C@@H]1O [Fludarabine] | 107 | 97.8 | 103 | 96.4 | 103 | 97.3 |
| Nc1ncn([C@H]2C[C@H](O)[C@@H](CO)O2)c(=O)n1 [Decitabine] | 72.5 | 59.1 | 92.9 | 78.3 | 85.1 | 73.1 |
| Cc1nc(NC(=O)N2CCC[C@H]2C(N)=O)sc1-c1ccnc(C(C)(C)C(F)(F)F)c1 | 98.4 | 78.7 | 96.2 | 85 | 97.7 | 91 |
| CNC(=O)c1cc(Oc2ccc(NC(=O)Nc3ccc(Cl)c(C(F)(F)F)c3)c(F)c2)ccn1 [Regorafenib (BAY 73-4506)] | 103 | 116 | 105 | 107 | 105 | 105 |
| Cc1cn(-c2cc(NC(=O)c3ccc(C)c(Nc4nccc(-c5cccnc5)n4)c3)cc(C(F)(F)F)c2)cn1 [Nilotinib (AMN-107)] | 106 | 110 | 102 | 106 | 103 | 103 |
| O=C(Cc1ccc(-c2ccc(OCCN3CCOCC3)cc2)cn1)NCc1ccccc1 | 14.1 | 8.36 | 20.3 | 8.01 | 13.9 | 9.55 |
| C[C@@H](Nc1cc(F)cc(F)c1)c1cc(C(=O)N(C)C)cc2c(=O)cc(N3CCOCC3)oc12 | 111 | 83.1 | 99.4 | 84.5 | 99.9 | 90.3 |
| CCn1c2ccccc2c2cc(Nc3ccnc(NCCCN4CCOCC4)n3)ccc21 | 85.4 | 91 | 74.8 | 88.1 | 83.6 | 91.7 |
| COc1ccc(C(=O)C2CCN(CC(=O)N(Cc3nc4c(c(=O)[nH]3)COCC4)CC3CC3)CC2)cc1 | 99.7 | 95.3 | 92.2 | 93.6 | 97.7 | 97.5 |
| S=C(NCc1ccc2c(c1)OCO2)N1CCN(c2ncnc3c2oc2ccccc23)CC1 [Amuvatinib (MP-470)] | 102 | 109 | 107 | 104 | 100 | 101 |
| COc1cc(Nc2ncc(F)c(Nc3ccc4c(n3)NC(=O)C(C)(C)O4)n2)cc(OC)c1OC | 108 | 97.1 | 103 | 103 | 87.9 | 82.1 |
| C[C@H]1c2cccc(O)c2C(=O)C2=C(O)[C@]3(O)C(=O)C(C(N)=O)=C(O)[C@@H](N(C)C)[C@@H]3[C@@H](O)[C@@H]21 [Doxycycline Hyclate] | 104 | 105 | 102 | 102 | 106 | 105 |
| Cc1cn([C@H]2O[C@@H](CO)[C@H](O)[C@H]2F)c(=O)[nH]c1=O [Clevudine] | 100 | 103 | 96.2 | 103 | 98.8 | 96.8 |
| CC1(C)CCC(c2ccc(Cl)cc2)=C(CN2CCN(c3ccc(C(=O)NS(=O)(=O)c4ccc(N[C@H](CCN5CCOCC5)CSc5ccccc5)c(S(=O)(=O)C(F)(F)F)c4)cc3)CC2)C1 [ABT-263 (Navitoclax)] | 100 | 62.4 | 99.4 | 64.2 | 91.5 | 86.6 |
| COc1cc2nccc(Oc3ccc(NC(=O)C4(C(=O)Nc5ccc(F)cc5)CC4)cc3)c2cc1OC [Cabozantinib malate (XL184)] | 109 | 109 | 102 | 95.7 | 109 | 103 |
| Cc1cc([C@@H](C)Nc2ccccc2C(=O)O)c2nc(N3CCOCC3)cc(=O)n2c1 | 107 | 95 | 103 | 95.3 | 99.9 | 101 |
| CC[C@@]1(O)C(=O)OCc2c1cc1n(c2=O)Cc2cc3cc(O)ccc3nc2-1 [(S)-10-Hydroxycamptothecin] | 4.11 | 1.46 | 7.4 | 5.84 | 2.21 | 0.765 |
| Cc1ccc([C@@H]2O[C@H](CO)[C@@H](O)[C@H](O)[C@H]2O)cc1Cc1ccc(-c2ccc(F)cc2)s1 [Canagliflozin] | 93.3 | 102 | 104 | 104 | 91.9 | 87.9 |
| COc1nc(C)cnc1NS(=O)(=O)c1cccnc1-c1ccc(-c2nnco2)cc1 [Zibotentan (ZD4054)] | 95.1 | 104 | 106 | 102 | 97.2 | 95.2 |
| Cn1cc(-c2ccc3nnc(C(F)(F)c4ccc5ncccc5c4)n3n2)cn1 | 102 | 103 | 106 | 113 | 99.8 | 99.2 |
| Cc1nc(N)sc1-c1ccnc(Nc2ccc(N3CCOCC3)cc2)n1 | 91.2 | 103 | 99.5 | 103 | 103 | 95.8 |
| CC(=O)O[C@@]12CO[C@@H]1C[C@H](O)[C@@]1(C)C(=O)[C@H](O)C3=C(C)[C@@H](OC(=O)[C@H](O)[C@@H](NC(=O)OC(C)(C)C)c4ccccc4)C[C@@](O)([C@@H](OC(=O)c4ccccc4)[C@H]21)C3(C)C [Docetaxel] | 8.81 | 11.6 | 5.58 | 6.54 | 9.62 | 9.31 |

| Compound | cell proliferation ([1]; 50 nM) | cell proliferation ([1]; 500 nM) | cell proliferation ([2]; 50 nM) | cell proliferation ([2]; 500 nM) | cell proliferation (U2932 parental; 50 nM) | cell proliferation (U2932 parental; 500 nM) |
| --- | --- | --- | --- | --- | --- | --- |
| Cc1cc(Nc2nc(N[C@@H](C)c3ncc(F)cn3)ncc2Cl)[nH]n1 | 116 | 108 | 105 | 117 | 96.7 | 91.5 |
| CC(C)n1c(/C=C/C(O)CC(O)CC(=O)O)c(-c2ccc(F)cc2)c2ccccc21 (configuration not stated) [Fluvastatin Sodium] | 97.4 | 89.5 | 92.2 | 102 | 81.9 | 83.5 |
| N#CC[C@H](C1CCCC1)n1cc(-c2ncnc3[nH]ccc23)cn1 | 100 | 95.4 | 103 | 108 | 96.7 | 96.5 |
| COc1cc(C(=O)N2CCC(N3CCN(C)CC3)CC2)ccc1Nc1ncc2c(n1)N(C)c1ccccc1C(=O)N2C | 104 | 92.2 | 100 | 100 | 105 | 101 |
| O=C(Nc1cc(C(F)(F)F)cc(C(F)(F)F)c1)c1cc(Cl)ccc1O | 103 | 104 | 109 | 102 | 102 | 101 |
| CC(C)Oc1ccc(C(=O)N[C@H](CNC(=O)CN(C)C)Cc2ccc(-c3cn4cccc([C@H](C)O)c4n3)cc2)cc1Cl | 45.4 | 15 | 34.3 | 14.4 | 47.6 | 14.6 |
| CCN(CC)CCNC(=O)c1c(C)[nH]c(/C=C2\C(=O)Nc3ccc(F)cc32)c1C [Sunitinib Malate] | 107 | 94.6 | 99.4 | 92.6 | 101 | 104 |
| CCCCCCNC(=O)n1cc(F)c(=O)[nH]c1=O [Carmofur] | 98.3 | 101 | 104 | 99.8 | 102 | 103 |
| OCCn1cc(-c2cnc3nnn(Cc4ccc5ncccc5c4)c3n2)cn1 | 111 | 107 | 105 | 107 | 99.4 | 104 |
| CCNc1nc(Nc2cc(F)c(C(=O)N3CCOCC3)cc2OC)ncc1C(F)(F)F | 101 | 97.4 | 97.8 | 104 | 104 | 101 |
| CC(=O)c1c(C)c2cnc(Nc3ccc(N4CCNCC4)cn3)nc2n(C2CCCC2)c1=O | 93.7 | 85.1 | 97.3 | 92.5 | 87.6 | 88.8 |
| Nc1ncn([C@@H]2O[C@H](CO)[C@@H](O)[C@H]2O)c(=O)n1 [Azacitidine] | 103 | 96.5 | 103 | 97.2 | 99.9 | 91.8 |
| COc1cc(Nc2ncc3c(n2)-c2ccc(Cl)cc2C(c2c(F)cccc2OC)=NC3)ccc1C(=O)O [Alisertib (MLN8237)] | 73.6 | 79.3 | 61.8 | 72.8 | 52.2 | 53.2 |
| c1cc(-c2cnn3cc(-c4ccc(OCCN5CCCCC5)cc4)cnc23)ccn1 [Dorsomorphin 2HCl] | 113 | 98 | 119 | 108 | 110 | 98.3 |
| O=C(Nc1ccc(OC(F)(F)F)cc1)c1sccc1NCc1ccnc2ccccc12 | 105 | 101 | 105 | 109 | 100 | 98.9 |
| CCCCNc1ncc2c(-c3ccc(CN4CCN(C)CC4)cc3)cn([C@H]3CC[C@H](O)CC3)c2n1 | 95.5 | 71.1 | 92 | 65.6 | 91.3 | 62.7 |
| CCn1c(-c2nonc2N)nc2c(C#CC(C)(C)O)ncc(OC[C@H]3CCCNC3)c21 | 91.1 | 54.1 | 97 | 66.9 | 90.5 | 58.6 |
| Nc1nccc2c1ncn2C1C=C(CO)C(O)C1O (configuration not stated) [3-Deazaneplanocin A (DZNeP)] | 103 | 86.2 | 102 | 82.1 | 98.1 | 81.5 |
| CS(=O)(=O)CCNCc1ccc(-c2ccc3ncnc(Nc4ccc(OCc5cccc(F)c5)c(Cl)c4)c3c2)o1 | 101 | 85.9 | 94.2 | 84.4 | 96.6 | 97.3 |
| NC(=O)c1ccc(-c2nc(-c3ccccn3)c(-c3ccc4c(c3)OCO4)[nH]2)cc1 | 115 | 109 | 100 | 102 | 101 | 101 |
| COc1cc2c(cc1O)CC[C@@H]1[C@@H]2CC[C@]2(C)[C@@H](O)CC[C@@H]12 [2-Methoxyestradiol (2-MeOE2)] | 105 | 102 | 103 | 83.4 | 99.8 | 54 |
| C=CCNC1=C2C[C@@H](C)C[C@H](OC)[C@H](O)[C@@H](C)/C=C(\C)[C@H](OC(N)=O)[C@@H](OC)/C=C\C=C(/C)C(=O)NC(=CC1=O)C2=O [17-AAG (Tanespimycin)] | 103 | 115 | 105 | 114 | 96.7 | 107 |
| CS(=O)(=O)c1ccc(C(=O)Nc2ccc(Cl)c(-c3ccccn3)c2)c(Cl)c1 [Vismodegib (GDC-0449)] | 106 | 108 | 108 | 113 | 98.2 | 103 |
